Experimental data published in ChEMBL document CHEMBL3988442, “University of Dundee, Small-Polar-MMV Screening Library” (2021).
Screen size: about 48,000 compounds; about 13,000 (27%) showed an effect of 50% or more. This is one part of the list.

tested on: Wolbachia pipientis; assay: Anti-Wolbachia Cell-Based Screen; type: functional; set-up: scale not given: in the data most compounds retested in dose-response had high values; settings: 5 µM

Compound	Percent Effect
O=C(NCc1ccnc(O)c1)NCC1CCCC1	-3.505%
O=C1OCCN1CCN1CCCN(Cc2ccccc2F)CC1	0.37%
COCC(c1ccccn1)N(C)C(=O)c1cc(-c2ccccc2O)n[nH]1 (configuration not stated)	-8.202%
COc1ccc(CN2Cc3cn(C)nc3C(COCC3CC3)C2)cc1 (configuration not stated)	10.23%
COCCN1CCC2(COCCN(Cc3ccc4c(c3)OCO4)C2)C1.O=C(O)C(F)(F)F.O=C(O)C(F)(F)F (configuration not stated)	1.486%
Nc1cc(-c2cccc3ccnn23)ccn1	-7.377%
CCN1CC2(CCC1=O)CCN(CCc1nccn1C)CC2	-0.2825%
CC(C)(C(=O)NCc1ccccc1F)n1cc(Br)cn1	10.35%
Cc1cc(CN(C)C(=O)C2CCCN(C(=O)c3ccc(Cl)cc3)C2)no1 (configuration not stated)	-5.924%
Cn1nnnc1SCCNC(=O)c1c[nH]nc1C1CCCCC1	-16.51%
CSCC(C)N(C)C(=O)CN1CCN(c2ccccn2)CC1 (configuration not stated)	-3.468%
Cc1nc2cc(=O)[nH]n2c(C)c1CC(=O)Nc1cnn(C(C)(C)C)c1	-8.028%
CS(=O)(=O)N1CCCC1c1ccnc2nccn12 (configuration not stated)	122.4%
Cc1nc(N2CCN(C(=O)C(C)(C)C)CC2)cc(-n2cnc(C)c2C)n1	-0.05678%
CCOCC1COCCC12CCN(C(=O)C1=CCCCC1)CC2 (configuration not stated)	5.493%
O=C(COCc1ccccc1)N1CCC(OCc2cccnc2)CC1	-1.111%
CN1CCC(CNC(=O)c2cccc(C(F)(F)F)c2)c2ccccc21 (configuration not stated)	-15.52%
Cc1ccc(S(=O)(=O)NC(=O)c2cc(S(C)(=O)=O)ccc2C)s1	12.42%
CC(C)N(C)C(=O)C1=NOC2(CCN(C(=O)c3cccn3C)C2)C1 (configuration not stated)	84.53%
Cc1cc(NC(=O)C(C)Nc2cccc(COCc3ccco3)c2)no1 (configuration not stated)	96.95%
CC(C(=O)O)N1CC2(CCC1=O)CCN(CCc1ccccc1)CC2 (configuration not stated)	-3.737%
CN(C)CCN(C)C(=O)Nc1cc(F)cc(N2CCCC2)c1	23.94%
CCC(NC(=O)CC(F)(F)F)c1ccccc1OCC(=O)N1CCCC1 (configuration not stated)	-4.718%
Cc1cccc(Nc2ccc(C3CCN(Cc4ncc[nH]4)CC3)nc2)n1	108.6%
CCc1nc2n(n1)CC(NCC(=O)Nc1ccc(Cl)cn1)CC2 (configuration not stated)	-9.728%
COc1ccc(-c2nc(C3(NC(=O)OC(C)(C)C)CCC3)no2)cn1	3.682%

Compound	Percent Effect
Cn1cc(C(=O)Nc2cccc(CCN3CCCC3)c2)ccc1=O	-2.076%
CCNC(=O)[C@@H]1C[C@@H](NC(=O)c2cccnc2O)CN1Cc1ccsc1	9.29%
O=C(c1ccnc(N2CCOC(C(F)(F)F)C2)c1)N1CCOCC1 (configuration not stated)	126.7%
Cc1cnn(CC2CCCCN2CCC(=O)Nc2cc(C)on2)c1 (configuration not stated)	2.664%
COc1ccc(S(=O)(=O)N2CCN(C)c3ncccc3C2)cc1.O=C(O)C(F)(F)F	100.8%
CN(Cc1nc(C2CC2)no1)C1CCS(=O)(=O)C1 (configuration not stated)	-44.33%
CN(Cc1ccoc1)C(=O)C1CCN(C(=O)C2CCCC2)CC1	-1.17%
COc1cccc(COCC(=O)NC(C(N)=O)c2ccccc2)c1 (configuration not stated)	-6.273%
CCOCC1c2c(cnn2C)CCN1C(=O)c1cc(C)on1.O=C(O)C(F)(F)F (configuration not stated)	118%
Cc1ccc(Cl)c(C(C(=O)O)N(C)Cc2cnn(C)c2)c1 (configuration not stated)	-5.56%
CCN1CCC2(CC1)CN(C(=O)c1cccnc1)c1ccc(Cl)cc12.O=C(O)C(F)(F)F.O=C(O)C(F)(F)F	116.9%
Cn1cc(CNC(=O)C2COCC(=O)N2Cc2ccccc2)cn1 (configuration not stated)	-3.917%
CCC1CN(C(=O)c2ccc(=O)[nH]n2)CCC(=O)N1Cc1ccccc1 (configuration not stated)	3.625%
CCCc1cc(NCc2noc(COC)n2)n2nccc2n1	6.33%
CCc1noc(CN(C)C(=O)COc2cccc(Cl)c2C)n1	4.111%
CN(C)Cc1nn(C)c2c1CCN(C(=O)c1cnccn1)C2.O=C(O)C(F)(F)F	-5.117%
CN1C2(CCN(Cc3ccc(F)cc3)C2)c2ccccc2S1(=O)=O (configuration not stated)	8.528%
CC(=O)c1ccc(N2CCN(C(=O)c3cnn4c3OCCC4)CC2)cc1	108.1%
Cc1cc(CN2CCc3nc(C)n(C)c(=O)c3CC2)[nH]n1	-18.21%
CN(C)[C@@H]1CCN(S(=O)(=O)C2CC2)[C@H]1Cc1ccccc1.O=C(O)C(F)(F)F	106%
CCC[C@@H]1CN(Cc2cnc(-c3cccs3)nc2)C[C@H]1C(=O)O	-4.575%
COc1cc(N2CCc3ncnc(-c4cnn(C)c4)c3CC2)ncn1	-4.032%
Cn1cc(C(=O)N2CCCCC2CCc2ccc(O)cc2)cn1 (configuration not stated)	-2.601%
CN(C)c1cccc(C(=O)N2C[C@H]3CC[C@@H]2CN(C(=O)C2CCC2)C3)c1	-25.57%
Cc1cnc(NCc2ccncc2)nc1-c1cnn(C)c1	107.1%
CC(C)C1CN(C(=O)c2ccncc2)CCS1 (configuration not stated)	-8.547%

Compound	Percent Effect
CC(=O)Nc1nc(C(=O)NC(C)c2ccc3c(c2)OCCO3)cs1 (configuration not stated)	7.281%
Cc1nnc(SCCNC(=O)Cn2cnc3ccccc3c2=O)s1	-10.12%
COc1ccc(N)c(N2CCN(C(C)=O)CC2)n1	-3.558%
CCc1ccccc1NC(=O)c1cccc(N(C)S(C)(=O)=O)c1C	92%
NC(=O)CN1CCCC1c1csc(Nc2cnccn2)n1 (configuration not stated)	66.85%
NC(=O)CN(Cc1cccc(Oc2ccccc2)c1)C(=O)C1CC1	0.4693%
CCc1cccc(OC2CN(C(=O)[C@@H](N)CCSC)C2)c1	3.54%
Cc1ccc(CN2CC3(CCN(C(=O)Cc4ccc(Cl)cc4)C3)C2)o1	100.7%
CN(C)S(=O)(=O)NCC1OCCc2cn(CC3CCOCC3)nc21 (configuration not stated)	2.181%
CCOCCN1Cc2ncn(C)c2C(COCC2CCOCC2)C1.O=C(O)C(F)(F)F.O=C(O)C(F)(F)F (configuration not stated)	-3.886%
Cc1nc(C)n(CC2CCCCN2CC(=O)Nc2cccnc2)n1 (configuration not stated)	-1.265%
Cc1ccccc1C(NC(=O)CNC(=O)c1ccoc1C)C(C)C (configuration not stated)	-4.038%
CCCc1nc(C)cc(N2CCC3(CCC(=O)N(CCCO)C3)CC2)n1	11.58%
CC1CCc2sc(C(=O)Nc3cnn(C)c3)cc2C1 (configuration not stated)	18.64%
Fc1cccc(N2CCOC3(CCCN(c4cnccn4)C3)C2)c1 (configuration not stated)	11.27%
Cc1cccc(CNCCOc2ccc(S(C)(=O)=O)cc2)c1	16.11%
CCS(=O)(=O)Nc1cnn(Cc2cccc(Cl)c2)c1	132.7%
Cc1ccc(CN2CC[C@@H]3[C@@H](CO[C@H]3CN3CCN(C)CC3)C2)cc1.O=C(O)C(F)(F)F.O=C(O)C(F)(F)F.O=C(O)C(F)(F)F	118.8%
CC(C)(NC(=O)c1cnc(C(C)(C)C)s1)C(N)=O	-3.596%
CCC(=O)NC(Cc1cc(N(C)C)nc(C2CC2)n1)c1ccccc1 (configuration not stated)	105%
Cc1cc(=O)n2nc(Oc3ccc(F)c(F)c3)sc2n1	78.71%
CCC(=O)N1CCC2(CC1)CN(C(C)=O)c1ccc(C)cc12	1.312%
COCC(=O)N1CCC2(CC1)NC(=O)c1ccccc12.Cl	-6.733%
O=C(c1ccccc1F)N1CC(c2nc(C3CC3)no2)C1	5.464%
Cn1ccc2c(C(=O)N3CCC(C(N)=O)CC3)cccc21	2.253%
O=C1NC(c2ccccc2)=N[C@@]12CC[C@@H]1CN(Cc3ccncc3)C[C@@H]12	-3.809%

Compound	Percent Effect
Cc1ccc(CN2CCn3c(CN4CCN(C)CC4)cnc3C2C)s1.O=C(O)C(F)(F)F.O=C(O)C(F)(F)F.O=C(O)C(F)(F)F (configuration not stated)	98.84%
O=S(=O)(NCc1ccccc1Cn1cncn1)N1CCCCCC1	113.8%
Cn1ncc2c1C(COCC1CC1)CN(C(=O)Cc1ccsc1)C2 (configuration not stated)	0.3372%
O=C(Nc1ccc(N2CCCC2)nc1)N1CCc2sccc2C1	6.616%
Cc1ccc(NC(=O)c2nc3c(s2)CCCN3C(=O)C2CC2)cn1.O=C(O)C(F)(F)F	7.338%
Cc1cccc(CN2CCC(Cc3ccccc3F)CC2)n1	-1.449%
Cc1nc(CNC(=O)N2CCCC(c3ncc[nH]3)C2)sc1C (configuration not stated)	-13.73%
c1ccc(-c2nc(CN3CCn4c(nnc4C4CC4)C3)no2)cc1	-9.405%
CN1CCCN(c2nccc(-c3cc(C(=O)O)ccn3)n2)CC1	-0.2127%
Cc1ccc(NC(=O)c2ccc(CC3CC(=O)NC3=O)cc2)cc1O (configuration not stated)	-14.91%
CCOc1ncnc2c1CCN(S(=O)(=O)C1CC1)CC2	10.58%
O=C1CCC(c2nc(C3CCN(C(=O)C4CC4)CC3)no2)N1 (configuration not stated)	107.7%
COCCN(Cc1ccccc1)Cc1nc(-c2ccsc2)no1	2.788%
COC(=O)c1ccc(N2CCN(C(=O)CC(F)(F)F)C(C)C2)cc1 (configuration not stated)	-6.136%
Cc1noc(C2CCN(C(C)c3nc(C(C)(C)C)no3)CC2)n1 (configuration not stated)	4.561%
CCS(=O)(=O)N1CCOC(CCCc2ccccc2)C1 (configuration not stated)	-15.33%
Cc1ccc(NC2CCCN(C3Cc4ccccc4C3)C2)nn1 (configuration not stated)	-17.09%
COc1ccc([C@@H](C)n2ccnc2-c2cc3n(n2)CCCNC3)cc1	-13.97%
O=C(c1csc(C2CC2)n1)N1CCCC1Cn1cccn1 (configuration not stated)	109.4%
CCc1ccc(S(=O)(=O)N2Cc3c(CN(C)C)nn(C)c3C2)cc1.O=C(O)C(F)(F)F	97.57%
CCOC(=O)N1CCN(C(=O)C2Cc3ccccc3CN2C)CC1 (configuration not stated)	6.849%
Cc1csc([C@@H]2C[C@@H]3CCN(C(=O)c4ccnnc4)C[C@H]3O2)n1	-12.9%
CCN(CC)CC(=O)N(C)C(c1cccc(F)c1)c1ccccn1 (configuration not stated)	97.45%
CC(C)CN1CCc2c(CN(C)Cc3ccco3)cncc2C1.Cl.Cl.Cl	112.5%
